{
  "source": "PubChem BioAssay (Tox21)",
  "note": "Activity calls are given as the source filed them. The call rests on the fitted dose curve; in most records, active means well fitted activation curve with a large enough effect in the repeat runs; inconclusive means weak or mixed curves; inactive means flat fitted curve, though single readings scatter. On the % scale 0 is the no-effect control and ±100 the full control effect.",
  "data": [
    {"test": "Caspase-3/7 induction in CHO-K1 cells by small molecules, qHTS assay (AID 1346980); further: nearly all actives have a fitted effect of over 15% in size", "settings": "CHO-K1 caspase-3/7 induction, Caspase-Glo luminescence, 17 h; series mostly up to 92.4 µM; caspase-3/7 activation: at the top concentration", "source_text": "National Center for Advancing Translational Sciences [NCATS]\nNIH Chemical Genomics Center [NCGC]\nU.S. Environmental Protection Agency [EPA]\nNational Institutes of Environmental Health Sciences [NIEHS]\nNational Toxicology Program [NTP]\nApoptosis is a process of programmed cell death and plays a central role in the development of multicellular organisms. It is a highly regulated process and induces cell death by activating caspases, which are the members of cysteine aspartic acid-specific protease (caspase) family. Caspases involved in apoptosis are classified by their mechanism of action as initiator caspases (caspase-2, -8, -9 and -10) and executioner caspases (caspase-3, -6, and -7). Inhibition of apoptosis results in number of cancers, autoimmune diseases, inflammatory diseases and viral infection. To identify small molecule compounds that induce apoptosis, a homogeneous, luminescent Caspase-Glo 3/7 assay was used. Wild type CHO-K1 cells were used to screen Tox21 libraries for identifying caspase-3/7 activity inducers.\nCHO-K1 cells were dispensed at 1,500 per well in 5uL of culture medium into white solid bottom 1536-well plates (Corning Life Sciences, Corning, NY) using a Multidrop Combi (Thermo Scientific, Waltham, MA) dispenser. The assay plates were incubated at 37 C and 5% CO2 for 5hr, and then 23nL of compounds dissolved in DMSO and positive control were transferred using a Pintool station (Wako, San Diego, CA). The assay plates were incubated at 37C and 5% CO2 for 17hr. For caspase-3/7 activity read, 4uL of Caspase-Glo 3/7 reagent (Promega Corporation, Madison, WI) was added to each well of the assay plates using Flying Reagent Dispenser (FRD, Aurora Discovery, San Diego, CA) and incubated the assay plates at room temperature for 30min. The luminescence signal was quantified using a ViewLux plate reader (Perkin Elmer, Shelton, CT).", "values": [
      {"smiles": "Cc1c(N)cccc1N", "caspase-3/7 activation": "-1.68% (inactive)"},
      {"smiles": "CCN(CC)C(=O)N(CC)CC", "caspase-3/7 activation": "0.591% (inactive)"},
      {"smiles": "CCCCCCCOC(=O)CCC", "caspase-3/7 activation": "0.018% (inactive)"},
      {"smiles": "CN1CCC[C@@H]1Cc1c[nH]c2ccc(CCS(=O)(=O)c3ccccc3)cc12", "caspase-3/7 activation": "-1.12% [at 42.5 µM] (inactive)"},
      {"smiles": "Cc1c[nH]c(=S)[nH]c1=O", "caspase-3/7 activation": "0.147% (inactive)"},
      {"smiles": "CC/C=C\\CCOC(=O)CCCCC", "caspase-3/7 activation": "0.154% (inactive)"},
      {"smiles": "CC(=O)Oc1cc(C(C)C)c(OCCN(C)C)cc1C", "caspase-3/7 activation": "-1.44% [at 42.5 µM] (inactive)"},
      {"smiles": "CCN(CCCc1ccccc1)CCCc1ccccc1", "caspase-3/7 activation": "0.519% [at 42.5 µM] (inactive)"},
      {"smiles": "C=CC(C)(O)CC/C=C(\\C)CCC=C(C)C", "note": "(stereo not given)", "caspase-3/7 activation": "3.07% (inactive)"},
      {"smiles": "CN1[C@@H]2CC[C@H]1CC(OC(=O)c1c[nH]c3ccccc13)C2", "note": "(stereo not given in full)", "caspase-3/7 activation": "-0.965% [at 42.5 µM] (inactive)"},
      {"smiles": "O=C(CCCl)NCc1ccccc1", "caspase-3/7 activation": "-0.201% [at 42.5 µM] (inactive)"},
      {"smiles": "CC1(C)S[C@@H]2[C@H](NC(=O)C(C(=O)O)c3ccccc3)C(=O)N2[C@H]1C(=O)O", "note": "(stereo not given in full)", "caspase-3/7 activation": "-0.272% [at 42.5 µM] (inactive)"},
      {"smiles": "CC1=C(CC(=O)O)c2cc(F)ccc2/C1=C\\c1ccc(S(C)(=O)=O)cc1", "caspase-3/7 activation": "0.001% [at 42.5 µM] (inactive)"},
      {"smiles": "C1CSCCS1", "caspase-3/7 activation": "-0.0059% (inactive)"},
      {"smiles": "O=C(O)c1cccc(Cl)c1Cl", "caspase-3/7 activation": "1.25% (inactive)"},
      {"smiles": "CCOC(=O)[C@H](CCc1ccccc1)N[C@@H](C)C(=O)N1Cc2cc(OC)c(OC)cc2C[C@H]1C(=O)O", "caspase-3/7 activation": "0.179% [at 42.5 µM] (inactive)"},
      {"smiles": "C=CCCC=C", "caspase-3/7 activation": "2.5% (inactive)"},
      {"smiles": "CC(Oc1c(Cl)cccc1Cl)C1=NCCN1", "note": "(stereo not given)", "caspase-3/7 activation": "0.228% [at 42.5 µM] (inactive)"},
      {"smiles": "CCN(CC)CCOc1ccc(Cc2ccccc2)cc1", "caspase-3/7 activation": "0.277% [at 42.5 µM] (inactive)"},
      {"smiles": "COc1ccccc1N1CCN(CCCNc2cc(=O)n(C)c(=O)n2C)CC1", "caspase-3/7 activation": "-0.0072% [at 42.5 µM] (inactive)"},
      {"smiles": "CC(C)CC(=O)OCc1ccccc1", "caspase-3/7 activation": "0.403% (inactive)"},
      {"smiles": "CC1=NN(c2cc(Cl)c(S(=O)(=O)O)cc2Cl)C(=O)C1N=Nc1ccc(S(=O)(=O)O)cc1", "note": "(stereo not given)", "caspase-3/7 activation": "-1.97% (inactive)"},
      {"smiles": "COc1cc2c(cc1N)oc1ccccc12", "caspase-3/7 activation": "-3.49% (inactive)"},
      {"smiles": "NC(=O)NS(=O)(=O)c1ccc(Cl)cc1", "caspase-3/7 activation": "-0.771% [at 42.5 µM] (inactive)"},
      {"smiles": "CCCC1CCC(=O)O1", "note": "(stereo not given)", "caspase-3/7 activation": "0.0113% (inactive)"},
      {"smiles": "CN1CCN(C2=Nc3ccccc3Oc3ccc(Cl)cc32)CC1", "caspase-3/7 activation": "0.509% [at 42.5 µM] (inactive)"},
      {"smiles": "OCCN1CCN(CCO)CC1", "caspase-3/7 activation": "-1.63% (inactive)"},
      {"smiles": "CC/C=C\\CCOC(=O)C(C)C", "caspase-3/7 activation": "0.0796% (inactive)"},
      {"smiles": "C[C@]12CCC(=O)C=C1CC[C@@H]1[C@@H]2CC[C@@]2(C)[C@H]1CC[C@]2(O)C(=O)CO", "caspase-3/7 activation": "-1.53% [at 42.5 µM] (inactive)"},
      {"smiles": "CCOC(=O)COc1ccc2c(c1)CC(NCC(O)c1cccc(Cl)c1)CC2", "note": "(stereo not given)", "caspase-3/7 activation": "3.36% (inactive)"},
      {"smiles": "CC(C)=CCC[C@](C)(O)[C@@H]1CC=C(C)CC1", "caspase-3/7 activation": "6.15% (inactive)"},
      {"smiles": "CC(C)OC(C)C", "caspase-3/7 activation": "-0.703% (inactive)"},
      {"smiles": "CCCCCCn1c(=O)c2c(ncn2C)n(C)c1=O", "caspase-3/7 activation": "-0.19% [at 42.5 µM] (inactive)"},
      {"smiles": "CCCOc1ccc2c(c1)CC[C@@H]1[C@@H]2CC[C@]2(C)C(OC)CC[C@@H]12", "note": "(stereo not given in full)", "caspase-3/7 activation": "-0.308% [at 42.5 µM] (inactive)"},
      {"smiles": "Cc1c(C(=O)NCCO)[n+](=O)c2ccccc2n1[O-]", "caspase-3/7 activation": "0.377% [at 42.5 µM] (inactive)"},
      {"smiles": "CCOC(=O)C(Br)c1ccccc1", "note": "(stereo not given)", "caspase-3/7 activation": "-0.393% (inactive)"},
      {"smiles": "CC1=CC(=O)CC(C)(C)C1=O", "caspase-3/7 activation": "-0.982% (inactive)"},
      {"smiles": "CC1(O)CSC(C)(O)CS1", "note": "(stereo not given)", "caspase-3/7 activation": "0.886% (inactive)"},
      {"smiles": "Cc1ccc(C(C)C)cc1O", "caspase-3/7 activation": "0.263% (inactive)"},
      {"smiles": "COc1cc(N)c(Cl)cc1C(=O)NC1CCN(Cc2ccccc2)CC1", "caspase-3/7 activation": "1.93% [at 42.5 µM] (inactive)"}
    ]}
  ]
}
